# Data from the supplement of paper PMC10849652.
# Targets with a hit are over-represented here; the source holds about 8,800 in all. About 0.5% of all pairs of compound and target were hits. Unmarked numbers belong to inactive results.
# Tests used:
# Assay in all cases: log2 fold change, soluble protein after heating vs DMSO (PISA); higher = thermal stabilisation; K562 lysate, 10 uM; active = over 0.2 and 3.5 SD of the protein, either way, in both replicates (recomputed)
# [1] = compound: NCC(=O)Nc1ccc(-n2nc(C(F)(F)F)cc2-c2ccc3c(ccc4ccccc43)c2)cc1
# Summary of the method: (§1)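 Values give the log-two fold change in thermal stability against solvent controls, from duplicates. Crude K562 extract at 1 mg/mL protein, made by dounce homogenisation in PBS pH 7.4 with 1 mM MgCl2, was treated with 10 μM compound for 30 min. After 3 min heating across 48°C-58°C, aliquots were pooled, adjusted to 0.5% NP-40 at 4°C and centrifuged at 21,000xg for 90 min. The supernatant was measured by TMTpro 16plex LC-MS/MS with channel sums equalised.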
# vorinostat = compound: O=C(CCCCCCC(=O)Nc1ccccc1)NO [vorinostat]
# Summary of the method: as §1
# silmitasertib = compound: O=C(O)c1ccc2c(c1)nc(Nc1cccc(Cl)c1)c1ccncc12 [silmitasertib]
# Summary of the method: as §1
# [2] = compound: O=C1NC(=O)C(c2cnc3ccccn23)=C1c1cn2c3c(cc(F)cc13)CN(C(=O)N1CCCCC1)CC2
# Summary of the method: as §1
# entospletinib = compound: c1cn2cc(-c3ccc4cn[nH]c4c3)nc(Nc3ccc(N4CCOCC4)cc3)c2n1 [entospletinib]
# Summary of the method: as §1
# Sequence of UniProt Q5VU43 (Q5VU43 whole entry, looked up): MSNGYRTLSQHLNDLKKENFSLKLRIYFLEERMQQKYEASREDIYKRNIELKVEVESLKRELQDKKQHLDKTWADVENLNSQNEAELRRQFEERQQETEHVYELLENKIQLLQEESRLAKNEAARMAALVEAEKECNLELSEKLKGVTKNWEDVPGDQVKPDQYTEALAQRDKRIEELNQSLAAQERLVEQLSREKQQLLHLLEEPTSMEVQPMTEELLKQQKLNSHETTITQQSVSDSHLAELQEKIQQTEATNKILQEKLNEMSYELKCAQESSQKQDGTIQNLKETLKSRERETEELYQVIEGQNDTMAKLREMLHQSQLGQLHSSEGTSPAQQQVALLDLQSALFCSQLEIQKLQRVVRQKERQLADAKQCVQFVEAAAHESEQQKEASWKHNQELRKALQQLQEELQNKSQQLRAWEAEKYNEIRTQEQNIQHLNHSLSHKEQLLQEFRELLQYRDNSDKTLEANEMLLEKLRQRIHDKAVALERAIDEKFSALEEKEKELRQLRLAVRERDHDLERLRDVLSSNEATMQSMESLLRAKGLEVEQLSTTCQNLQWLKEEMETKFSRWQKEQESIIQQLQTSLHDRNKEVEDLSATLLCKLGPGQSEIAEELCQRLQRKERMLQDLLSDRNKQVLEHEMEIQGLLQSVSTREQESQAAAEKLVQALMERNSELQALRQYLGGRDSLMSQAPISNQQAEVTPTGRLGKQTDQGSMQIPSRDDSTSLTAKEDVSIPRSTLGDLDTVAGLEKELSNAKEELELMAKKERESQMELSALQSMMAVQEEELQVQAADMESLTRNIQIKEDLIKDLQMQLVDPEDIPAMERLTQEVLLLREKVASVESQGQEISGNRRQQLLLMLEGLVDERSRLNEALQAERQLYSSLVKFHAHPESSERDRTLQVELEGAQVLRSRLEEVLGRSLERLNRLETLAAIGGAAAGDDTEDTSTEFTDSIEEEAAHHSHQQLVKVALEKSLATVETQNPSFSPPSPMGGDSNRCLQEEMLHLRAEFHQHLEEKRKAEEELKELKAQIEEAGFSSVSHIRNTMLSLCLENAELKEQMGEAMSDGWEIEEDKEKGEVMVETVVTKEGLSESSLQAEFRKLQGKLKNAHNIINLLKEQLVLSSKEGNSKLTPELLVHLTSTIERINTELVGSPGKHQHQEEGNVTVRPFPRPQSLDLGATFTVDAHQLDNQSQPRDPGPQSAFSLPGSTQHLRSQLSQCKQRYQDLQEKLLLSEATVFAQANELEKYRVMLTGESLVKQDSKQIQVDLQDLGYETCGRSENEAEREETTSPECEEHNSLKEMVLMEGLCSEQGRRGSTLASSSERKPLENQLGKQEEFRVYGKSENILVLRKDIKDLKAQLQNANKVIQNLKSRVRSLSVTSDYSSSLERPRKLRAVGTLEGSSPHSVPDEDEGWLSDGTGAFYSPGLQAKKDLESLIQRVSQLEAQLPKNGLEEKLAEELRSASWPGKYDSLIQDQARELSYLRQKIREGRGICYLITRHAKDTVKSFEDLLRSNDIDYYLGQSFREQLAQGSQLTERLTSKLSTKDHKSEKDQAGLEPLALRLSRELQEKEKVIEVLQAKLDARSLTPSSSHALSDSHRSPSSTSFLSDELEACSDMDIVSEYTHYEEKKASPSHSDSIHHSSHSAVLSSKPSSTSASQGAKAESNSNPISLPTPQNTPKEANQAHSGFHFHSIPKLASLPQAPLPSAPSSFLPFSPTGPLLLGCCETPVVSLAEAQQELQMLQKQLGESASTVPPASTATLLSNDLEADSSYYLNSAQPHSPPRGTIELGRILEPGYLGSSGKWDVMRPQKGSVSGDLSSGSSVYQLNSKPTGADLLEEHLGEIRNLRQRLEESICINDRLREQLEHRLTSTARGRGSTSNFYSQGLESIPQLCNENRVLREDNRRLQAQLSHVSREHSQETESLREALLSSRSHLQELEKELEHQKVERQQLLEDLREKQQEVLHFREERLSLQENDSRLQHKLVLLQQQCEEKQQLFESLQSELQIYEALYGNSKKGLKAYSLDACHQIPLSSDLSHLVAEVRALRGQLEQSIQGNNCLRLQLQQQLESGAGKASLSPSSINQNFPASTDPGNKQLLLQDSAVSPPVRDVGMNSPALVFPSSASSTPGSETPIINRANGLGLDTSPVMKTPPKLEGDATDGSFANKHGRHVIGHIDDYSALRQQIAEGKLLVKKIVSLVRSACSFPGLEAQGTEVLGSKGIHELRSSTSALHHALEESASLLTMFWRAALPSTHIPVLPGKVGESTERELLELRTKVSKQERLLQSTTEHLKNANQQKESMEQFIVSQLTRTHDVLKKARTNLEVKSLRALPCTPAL
# Sequence of UniProt O43663 (O43663 whole entry, looked up): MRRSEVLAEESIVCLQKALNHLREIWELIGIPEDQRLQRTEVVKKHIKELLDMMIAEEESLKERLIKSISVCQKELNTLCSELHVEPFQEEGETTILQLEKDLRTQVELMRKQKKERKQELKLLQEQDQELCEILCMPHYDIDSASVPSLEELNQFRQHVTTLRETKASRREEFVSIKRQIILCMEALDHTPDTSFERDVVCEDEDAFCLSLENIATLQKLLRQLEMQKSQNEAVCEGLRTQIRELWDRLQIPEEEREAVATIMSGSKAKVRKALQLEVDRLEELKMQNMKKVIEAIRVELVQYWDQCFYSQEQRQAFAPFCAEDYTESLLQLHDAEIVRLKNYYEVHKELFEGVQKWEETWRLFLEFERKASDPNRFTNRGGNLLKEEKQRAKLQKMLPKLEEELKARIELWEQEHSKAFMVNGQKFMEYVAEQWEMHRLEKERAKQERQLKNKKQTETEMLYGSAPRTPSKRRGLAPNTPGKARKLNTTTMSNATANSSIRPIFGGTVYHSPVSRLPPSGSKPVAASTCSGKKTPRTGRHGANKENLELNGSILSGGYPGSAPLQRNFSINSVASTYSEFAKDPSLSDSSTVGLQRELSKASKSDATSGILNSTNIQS
# Sequence of UniProt P09884 (P09884 whole entry, looked up): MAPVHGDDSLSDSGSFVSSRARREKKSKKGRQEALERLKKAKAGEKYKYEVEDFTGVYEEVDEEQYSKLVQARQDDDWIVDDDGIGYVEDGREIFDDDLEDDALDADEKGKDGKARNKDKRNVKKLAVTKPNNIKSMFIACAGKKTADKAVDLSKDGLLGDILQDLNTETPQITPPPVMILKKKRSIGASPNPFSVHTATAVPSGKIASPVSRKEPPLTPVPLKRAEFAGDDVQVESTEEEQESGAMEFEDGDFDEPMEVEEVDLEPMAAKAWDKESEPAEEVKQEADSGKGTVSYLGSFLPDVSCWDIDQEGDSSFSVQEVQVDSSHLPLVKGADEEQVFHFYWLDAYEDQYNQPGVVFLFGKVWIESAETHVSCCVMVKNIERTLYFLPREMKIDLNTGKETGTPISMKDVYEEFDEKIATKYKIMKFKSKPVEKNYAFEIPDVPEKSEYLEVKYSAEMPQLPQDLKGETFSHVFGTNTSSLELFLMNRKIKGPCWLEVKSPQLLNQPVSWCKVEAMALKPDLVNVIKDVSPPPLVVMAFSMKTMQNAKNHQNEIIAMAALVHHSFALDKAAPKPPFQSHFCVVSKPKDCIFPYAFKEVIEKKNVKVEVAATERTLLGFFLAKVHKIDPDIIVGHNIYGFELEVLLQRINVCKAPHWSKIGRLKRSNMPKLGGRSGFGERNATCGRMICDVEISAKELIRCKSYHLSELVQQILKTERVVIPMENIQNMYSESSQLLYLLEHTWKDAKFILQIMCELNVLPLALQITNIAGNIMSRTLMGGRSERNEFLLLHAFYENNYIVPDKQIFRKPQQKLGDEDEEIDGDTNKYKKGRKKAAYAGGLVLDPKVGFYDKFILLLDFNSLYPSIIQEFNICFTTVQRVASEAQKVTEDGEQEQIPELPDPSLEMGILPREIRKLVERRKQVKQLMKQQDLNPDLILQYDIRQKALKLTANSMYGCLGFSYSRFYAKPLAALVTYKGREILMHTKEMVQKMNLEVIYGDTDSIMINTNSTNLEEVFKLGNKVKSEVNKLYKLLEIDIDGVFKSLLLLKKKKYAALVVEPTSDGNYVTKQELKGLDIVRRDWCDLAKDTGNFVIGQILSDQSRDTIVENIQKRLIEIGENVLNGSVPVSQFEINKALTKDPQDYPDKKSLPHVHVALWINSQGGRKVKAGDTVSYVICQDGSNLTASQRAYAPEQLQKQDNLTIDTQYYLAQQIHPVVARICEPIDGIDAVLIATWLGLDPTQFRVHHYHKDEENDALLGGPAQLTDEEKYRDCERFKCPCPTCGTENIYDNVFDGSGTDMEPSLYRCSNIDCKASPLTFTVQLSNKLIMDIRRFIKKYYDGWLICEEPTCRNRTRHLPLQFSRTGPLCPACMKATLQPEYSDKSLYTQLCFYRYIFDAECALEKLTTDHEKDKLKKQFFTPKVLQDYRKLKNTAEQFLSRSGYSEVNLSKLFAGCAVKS
# Sequence of UniProt Q9H939 (Q9H939 whole entry, looked up): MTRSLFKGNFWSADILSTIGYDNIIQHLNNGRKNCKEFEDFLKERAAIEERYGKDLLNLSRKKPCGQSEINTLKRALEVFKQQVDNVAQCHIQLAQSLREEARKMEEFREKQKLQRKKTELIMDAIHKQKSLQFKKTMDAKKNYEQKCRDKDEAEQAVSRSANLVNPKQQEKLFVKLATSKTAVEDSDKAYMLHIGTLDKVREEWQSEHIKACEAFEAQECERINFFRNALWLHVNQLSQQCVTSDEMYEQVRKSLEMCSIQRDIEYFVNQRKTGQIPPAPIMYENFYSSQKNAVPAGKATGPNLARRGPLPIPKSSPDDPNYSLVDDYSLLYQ
# Sequence of UniProt P06454 (P06454 whole entry, looked up): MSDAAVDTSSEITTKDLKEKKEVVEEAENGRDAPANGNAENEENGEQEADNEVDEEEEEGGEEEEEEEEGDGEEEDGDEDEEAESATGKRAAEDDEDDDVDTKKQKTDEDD
# Sequence of UniProt O00264 (O00264 whole entry, looked up): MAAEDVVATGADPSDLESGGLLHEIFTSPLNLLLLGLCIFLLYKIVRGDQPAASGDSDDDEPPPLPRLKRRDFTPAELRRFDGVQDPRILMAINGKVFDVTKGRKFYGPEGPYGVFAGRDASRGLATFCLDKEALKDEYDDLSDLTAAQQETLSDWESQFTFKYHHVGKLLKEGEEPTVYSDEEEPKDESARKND
Target,log2 fold change [1],log2 fold change (vorinostat),log2 fold change (silmitasertib),log2 fold change [2],log2 fold change (entospletinib)
PFKFB4 (UniProt Q16877),0.007,-0.369 (active),0,-0.031,0.051
PRKCSH (UniProt K7ELL7),0.132,0.109,0.016,0.016,-0.097
PCBP2 isoform 8 (UniProt Q15366),-0.06,-0.489 (active),-0.037,0.054,-0.091
PCBP2 (UniProt H3BRU6),0.139,-0.662 (active),-0.102,-0.053,0.061
PRKD2 isoform 3 (UniProt Q9BZL6),-0.043,-0.326 (active),0.051,0.088,0.052
PRKAB2 (UniProt O43741),-0.006,-0.009,0.111,0.096,0.013
PRPH isoform 2 (UniProt P41219),0,0.112,0.001,-0.098,-0.052
QKI (UniProt Q96PU8),-0.008,-0.147,0.021,0.045,0.007
PIGO (UniProt Q8TEQ8),-0.156,0.15,0.18,0.121,-0.015
POLB (UniProt P06746),0.027,-0.302 (active),-0.106,-0.023,0.022
PDE4DIP isoform 4 (UniProt Q5VU43),0.077,0.029,-0.029,0.057,-0.025
PTMA (UniProt P06454),-0.002,0.093,-0.036,0.023,-0.025
PGRMC1 (UniProt O00264),-0.018,0.113,0.017,0.014,-0.02
PFKFB2 (UniProt O60825),-0.007,-0.39 (active),0.033,0.026,0.018
PEF1 (UniProt Q9UBV8),-0.186,0.467 (active),-0.005,-0.008,-0.009
PRIMPOL (UniProt Q96LW4),-0.03,-0.337 (active),0.034,-0.028,0.029
PIK3CG (UniProt P48736),-0.111,-0.037,0.04,-0.027,-0.073
PRC1 (UniProt O43663),0.012,-0.387 (active),0.046,-0.02,0.023
PRKCA (UniProt P17252),-0.045,-0.14,0.044,0.087,0.018
PIK3CB (UniProt P42338),-0.041,-0.395,0.321,-0.046,0.038
PTPN6 isoform 4 (UniProt P29350),-0.001,-0.039,0.078,0.006,0.107
PIK3R1 (UniProt P27986),-0.035,-0.206,0.213,0.022,0.03
PUS3 (UniProt Q9BZE2),0.051,-0.527 (active),0.11,0.017,-0.041
PLEKHO2 (UniProt Q8TD55),0.045,-0.103,0.347,-0.018,0.082
PPOX (UniProt P50336),0,-0.142,0.11,0.016,0
PRKACA (UniProt P17612),-0.114,0.007,-0.02,0.033,0.03
PPP2R5C isoform 5 (UniProt Q13362),0.002,0.049,0.019,0.022,0.011

Target,log2 fold change [1],log2 fold change (vorinostat),log2 fold change (silmitasertib),log2 fold change [2],log2 fold change (entospletinib)
PDF (UniProt Q9HBH1),-0.095,-0.232,0.044,0,-0.004
PRAME (UniProt P78395),0.025,-0.283 (active),0.043,0.004,0.048
PRPF38A (UniProt Q8NAV1),-0.059,-0.278,0.03,0.03,0.055
PRPF6 (UniProt O94906),0.002,-0.262 (active),0.047,0.004,0.026
PDCD4 (UniProt Q53EL6),0.004,-0.378 (active),0.014,0.003,0.038
PYCR2 (UniProt Q96C36),0.002,0.1,-0.008,0.015,0
PCBP3 (UniProt P57721),0.016,-0.371 (active),0.001,-0.001,0.016
PPIL3 (UniProt Q9H2H8),0.084,-0.155,-0.022,0.029,-0.016
PPP4R2 (UniProt Q9NY27),-0.007,-0.053,-0.016,0.023,-0.001
PRKDC (UniProt P78527),-0.089,-0.426 (active),0.762 (active),0.207,0.013
PRIM1 (UniProt P49642),-0.015,-0.284 (active),0.049,0.024,0.035
POLR2F (UniProt P61218),-0.019,0.171,0.008,0.027,-0.086
PMS1 (UniProt P54277),0.01,-0.342 (active),0.018,0.026,-0.011
PDE2A (UniProt O00408),0.195,0.117,0.022,0.071,0.01
PPM1H (UniProt Q9ULR3),-0.004,0.206,-0.05,-0.045,-0.002
PIK3R2 (UniProt O00459),-0.007,-0.245,0.201,-0.029,-0.092
PKP3 isoform 2 (UniProt Q9Y446),-0.021,-0.286 (active),-0.043,-0.063,0.002
PLIN2 (UniProt Q99541),0.012,0.063,-0.008,0.008,-0.032
PPP1R8 (UniProt Q12972),0.02,0.04,-0.009,-0.017,0.025
PIK3C3 (UniProt Q8NEB9),-0.04,-0.066,0.037,0.019,-0.014
PSTPIP2 (UniProt Q9H939),0.046,-0.312 (active),0.04,0.017,-0.005
PPP1R12B isoform 6 (UniProt O60237),0.168,-0.063,0.091,-0.005,-0.052
PRMT7 (UniProt Q9NVM4),-0.017,-0.174,-0.011,0.04,-0.018
PSMB9 (UniProt P28065),0.07,0.057,0.008,0.081,0
POLA1 (UniProt P09884),0.009,-0.293 (active),-0.019,0.006,-0.016
PTGR2 (UniProt Q8N8N7),-0.083,0.656 (active),-0.002,0.11,-0.005
